Assay outcomes (PubChem BioAssay)
MEX-5 binding: MEX-5 zinc finger RNA-binding disruptors – biochemical, C. elegans, fluorescence polarization, MLPCN library, primary screen; MEX-5/FITC-TCR2 RNA binding; stronger effect = lower value; AID 1832, 2009; activity score (negative = inhibition of binding), % at 10 µM; actives 0.38% (n = 300,000);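 active = inhibition past about -25% in most replicates, and total fluorescence under double the plate's negative control median, limit read from the data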;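 note: 0% = DMSO and -100% = 5 µM competing unlabeled TCR2 RNA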
Target sequence (Q9XUB2 whole entry, looked up): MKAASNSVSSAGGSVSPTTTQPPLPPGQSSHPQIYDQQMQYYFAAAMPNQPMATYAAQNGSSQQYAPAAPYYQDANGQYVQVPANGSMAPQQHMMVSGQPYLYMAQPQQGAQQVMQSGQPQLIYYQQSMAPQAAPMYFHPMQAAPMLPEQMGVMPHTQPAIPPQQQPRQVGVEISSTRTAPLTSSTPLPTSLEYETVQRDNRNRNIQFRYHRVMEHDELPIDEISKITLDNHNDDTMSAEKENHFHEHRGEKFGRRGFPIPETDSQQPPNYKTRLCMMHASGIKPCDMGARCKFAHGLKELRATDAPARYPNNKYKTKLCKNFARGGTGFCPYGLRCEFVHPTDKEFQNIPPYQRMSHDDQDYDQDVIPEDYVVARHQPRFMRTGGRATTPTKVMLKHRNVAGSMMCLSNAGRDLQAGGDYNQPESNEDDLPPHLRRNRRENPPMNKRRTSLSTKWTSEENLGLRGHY
eLon inh: inhibitors of E. coli Lon protease, primary screen, biochemical, fluorescence polarization. purified E. coli Lon protease. actives 0.42% (n = 360,000). inhibition, % at 7.94 µM. P0A9M0; in the data active = inhibition above about 13%, passing the limit was not always enough;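 note: 0% = enzyme with probe and DMSO and 100% = no enzyme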
BCLXL inh: inhibitors of human Bcl-xL, primary screen, biochemical, fluorescence polarization, HTS; AID 2129, 2009; Bcl-2-like protein 1 (Homo sapiens), Q07817; GST-Bcl-xL / FITC-Bim BH3 peptide fluorescence polarization; inhibition, % at 10.9 µM; actives 0.7% (n = 320,000);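 active = inhibition above the mean of all tested compounds plus 3 SD, cutoff set per campaign, cut at about 30% in these data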;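 note: 0% = DMSO wells and 100% = unlabeled Bim-BH3 peptide competitor; inhibitors lower millipolarization by displacing the labeled peptide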
GLD-1 RNA inh: GLD-1/TGE RNA complex disruptors, primary screen, biochemical, fluorescence polarization | Female germline-specific tumor suppressor gld-1 (Caenorhabditis elegans), Q17339 | purified GLD-1 + fluorescein TGE RNA | inhibition, % at 5.96 µM | actives 0.44% (n = 320,000);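 active = percent inhibition above a per-plate cutoff, the plate mean of test compounds plus 3 SD, cut at about 30% in these data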;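 note: 0% = DMSO wells with GLD-1 and probe and 100% = wells lacking GLD-1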
EBV gp42 block: Epstein-Barr virus gp42 inhibitors, primary screen, biochemical, uHTS, fluorescence polarization; Fluorescence polarization binding assay, mP read-out; Glycoprotein 42 (Epstein-Barr virus (strain AG876)), Q1HVG2; actives 0.42% (n = 220,000); AID 1085, 2008; inhibition, % (tested at 21.74 µM); in the data active = inhibition above about 50%
E coli Lon conf: E. coli Lon protease inhibitor retest, confirmation, biochemical, fluorescence polarization; shares compounds with eLon inh; purified E. coli Lon; inhibition, % at 7.94 µM; actives 31% (n = 1,400); in the data active = inhibition above about 16%;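 note: 0% = enzyme with probe and DMSO and 100% = no enzyme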
The depositor's hits bear a star; ? = inconclusive; . = no result shown; + = active, no number; ! = not active in a repeat. Rows were chosen to be rich in hits. Some 1.3% of all compounds tested hit in one or more screens of this group.

SMILES | MEX-5 binding | eLon inh | BCLXL inh | GLD-1 RNA inh | EBV gp42 block | E coli Lon conf
Cc1ccc(C(=O)NCCc2ccc(F)cc2)s1 | 1 | 14* | 9 | 1 | 2 | -7
CC(=O)c1ccc(N2CCN(C(=O)CCC(=O)Nc3ccc4nc(N5CCN(C)CC5)cc(C)c4c3)CC2)cc1 | 2 | 0 | 7 | 1 | . | .
O=C(O)/C=C/C(=O)NCc1ccccc1 | 1 | -5 | 5 | 0 | 8 | .
O=C1CSC(=S)N1/N=C/c1cc(Br)ccc1O | -5 | . | 14 | -3 | . | .
O=C(NCc1ccccn1)[C@@H]1CCCN1C(=O)[C@@H]1CCCN1 | . | -3 | . | . | . | .
CN1CCCN(S(=O)(=O)c2ccc(Cl)c(Cl)c2)CC1 | 0 | -2 | . | . | 5 | .
O=C1C2ON(c3ccccc3)C(c3ccccn3)C2C(=O)N1c1ccc(Br)cc1 (configuration not stated) | 3 | 15* | 5 | 5 | -5 | 12
CC(=O)Nc1ccc(N2C(=O)c3cccc4c(O)ccc(c34)C2=O)cc1 | -20 | + | + | + | . | +
COc1cc([N+](=O)[O-])ccc1NC(=O)CN1CCc2cc(OC)c(OC)cc2C1 | 1 | 42* | . | . | . | 6
Cc1ccc(C)c(SCC(=O)c2ccc[nH]2)c1 | 1 | 4 | 4 | 3 | 0 | .
CC(C)(C)Cc1c(-c2cccc(Br)c2)nc2ccc(Cl)cn12 | . | -8 | . | . | . | .
CC(C)(C)c1cc[n+](-c2[nH]c(=O)sc2/C=N/NC([S-])=Nc2ccccc2)cc1 | ? | 165* | 177* | 160* | 117* | 71*
NC(=S)N/N=C/c1ccc(C(F)(F)F)cc1 | 1 | -3 | 5 | 2 | 6 | .
Fc1ccc2nc(Nc3ccccc3)sc2c1 | . | 15* | 6 | -2 | 4 | 6
O=C(CCN1C(=O)C2C3C=CC(C3)C2C1=O)N1CCCCC1 (configuration not stated) | 1 | 5 | 8 | -1 | -13 | .
CSc1ccc(C2C(C(=O)c3ccco3)=C(O)C(=O)N2c2nnc(SC)s2)cc1 (configuration not stated) | -59* | 41* | 111* | 93* | . | 49*
CCN(CC(=O)Nc1c(F)cccc1F)C(=O)c1cc2ccccc2oc1=O | -2 | 23* | 1 | -2 | . | -2
Cc1ccc2c(c1)CCCN2CC(=O)N(C)c1c(N)n(Cc2ccccc2)c(=O)[nH]c1=O | . | 146* | 122* | 15 | . | -69
CC(=O)c1ccc2c3c(cccc13)C(=O)N(c1c(C)nn(C)c1C)C2=O | . | 5 | 11 | 8 | -14 | .
CCN(CC)c1ccc2nc3ccc(N)cc3[n+](-c3ccccc3)c2c1 | . | 170* | . | . | . | 124*
CC(C)NC(=O)NC(=O)CSc1ccc(S(=O)(=O)N2CCOCC2)cn1 | . | -1 | . | . | . | .
Oc1ccc(-c2cn3c(n2)SCC3)cc1 | 0 | 2 | 4 | 4 | -24 | .
C=CCN1C=C(C(C)=O)C(=O)CC1 | . | 11 | . | . | . | .
CCCC1C2CN(C(C)C)CC=C2C(C#N)=C(N)C1(C#N)C#N (configuration not stated) | -75* | 59* | 161* | 132* | 69* | 18*
c1cncc(Nc2c3ccccc3nc3ccccc23)c1 | 3 | 25* | 8 | 11 | . | -5
SMILES | MEX-5 binding | eLon inh | BCLXL inh | GLD-1 RNA inh | EBV gp42 block | E coli Lon conf
Cc1ccc[n+](-c2[nH]c(=O)sc2/C=N/N=C(\[O-])CCn2c3ccccc3c3ccccc32)c1 | 1 | 9 | 14 | 12 | 5 | .
CCOC(=O)/C=c1\s/c(=C\c2ccc(C)cc2)c(=O)n1CC(=O)NCc1ccco1 | -3 | 24* | 9 | 3 | -30 | -2
CC(C)c1ccc(NC(=O)c2snc3ccc(Cl)cc23)cc1 | 2 | -1 | 7 | 4 | 8 | .
COc1ccccc1CNC(=O)COC(=O)Cn1cnc2c1c(=O)n(C)c(=O)n2C | . | 72* | . | . | . | -2
O=C(NC(=S)Nc1cccc([N+](=O)[O-])c1)c1ccccc1 | 3 | 3 | 11 | 4 | 4 | .
Cc1c2ccccc2nc2c(F)c(N(C)C)c(F)c(F)c12 | -5 | 117* | 114* | 99* | 197* | +
Cc1ccc(OCC(=O)N2CCN(S(C)(=O)=O)CC2)cc1 | 0 | 50* | -3 | 6 | -10 | -7
N=c1c(S(=O)(=O)c2ccc(Br)cc2)cc2c(=O)n3ccccc3nc2n1Cc1ccccc1 | 0 | -5 | 0 | 0 | . | .
O=C(Nc1ccccc1N1CCCC1)c1ccc([N+](=O)[O-])o1 | 5 | -13 | 9 | 1 | . | .
Cc1oc2ccc(Br)cc2c(=O)c1-c1nn[nH]n1 | 0 | 21* | 1 | -5 | -12 | -68
Oc1cc2c(cc1O)[C@H]1c3ccc(O)c(O)c3OC[C@@]1(O)C2 | . | 0 | 28 | 24 | . | .
Cc1ccc(N2C(=O)c3cccc4c(C(=O)O)ccc(c34)C2=O)cc1 | 3 | . | 2 | 0 | -20 | .
Nc1nnnn1/N=C/c1cc(Cl)cc(Cl)c1O | 1 | 49* | 109* | 78* | . | 73*
COc1cc(/C=c2\sc3nc(-c4ccncc4)nn3c2=O)ccc1OC(C)=O | . | . | . | . | 37 | .
CCOc1ccccc1NC(=O)c1ccc2nc[nH]c2c1 | 2 | -5 | 9 | 3 | . | .
O=C(CC1C=CCC1)Nc1ccccc1 (configuration not stated) | . | 50* | . | . | . | -1
Cn1c(CC(=O)Nc2ccccc2)nnc1SCC(=O)NC1CCCC1 | 0 | -6 | 1 | 5 | . | .
COc1ccc(C(=O)N=C2SC3CS(=O)(=O)CC3N2c2ccccc2)cc1OC (configuration not stated) | -2 | 19* | 4 | 6 | . | 1
CC[C@H](C)Cc1cn([C@@H](CCCCNC(=O)OC(C)(C)C)C(=O)NCCCCCCCCCCC(=O)N2CCN(C(=O)OC(C)(C)C)CC2)nn1 | . | 5 | 5 | -1 | . | .
